Laboratory results: PubChem BioAssay AID1159580 (chemical genetic matrix, 2015)
In all, about 5,500 compounds went through this assay and about 2,000 (36%) were called active. Roughly 18% stayed inconclusive and do not appear here. Rule as the data show it: active = normalized growth mostly below about 0.91 (no sharp cut-off); inconclusive = no clear call, values can overlap the other calls; inactive = mostly above about 0.92. The list shows a part of the results.

Test: chemical genetic growth profiling, strain panel (AID 1159580);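 also: tested at 20 µM; growth read once vehicle control cultures reached saturation at 30 °C; 1 = growth at the plate median or of vehicle wells; lower values mean less growth of the strain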
Conditions: growth OD

Measured: normalized growth

CC(=O)NCc1c(I)c(NC(C)=O)c(I)c(C(=O)O)c1I
inactive: S. cerevisiae deletion strains, locus YJR075W, strain HOC1, hits give low values 1.01 | S. cerevisiae deletion strains, locus YKL009W, strain mrt4, hits give low values 1.1 | S. cerevisiae deletion strains, locus YKL068W, hits give low values 0.977 | S. cerevisiae deletion strains, locus YKL085W, strain MDH1 (second series), hits give low values 1.01 | S. cerevisiae deletion strains, locus YKL085W, strain MDH1, hits give low values 1.01 | S. cerevisiae deletion strains, locus YKL160W, strain elf1, hits give low values 0.981 | S. cerevisiae deletion strains, locus YKL190W, strain CNB1, hits give low values 0.997 | S. cerevisiae deletion strains, locus YKR001C, strain vps1, hits give low values 1 | S. cerevisiae deletion strains, locus YKR026C, strain gcn3, hits give low values 0.994 | S. cerevisiae deletion strains, locus YKR091W, strain srl3, hits give low values 0.998 | S. cerevisiae deletion strains, locus YLL001W, strain dnm1, hits give low values 0.999 | S. cerevisiae deletion strains, locus YLL026W, hits give low values 0.991 | S. cerevisiae deletion strains, locus YLL041C, strain sdh2, hits give low values 0.995 | S. cerevisiae deletion strains, locus YLR027C, strain aat2, hits give low values 1 | S. cerevisiae deletion strains, locus YLR039C, strain RIC1, hits give low values 1 | S. cerevisiae deletion strains, locus YLR058C, strain SHM2, hits give low values 0.999 | S. cerevisiae deletion strains, locus YLR102C, strain apc9, hits give low values 0.993 | S. cerevisiae deletion strains, locus YLR113W, strain HOG1, hits give low values 1.02 | S. cerevisiae deletion strains, locus YLR221C, strain rsa3, hits give low values 0.992 | S. cerevisiae deletion strains, locus YLR258W, strain gsy2, hits give low values 1 | S. cerevisiae deletion strains, locus YLR262C, strain YPT6 (second series), hits give low values 1 | S. cerevisiae deletion strains, locus YLR262C, strain YPT6, hits give low values 0.991 | S. cerevisiae deletion strains, locus YLR268W, strain sec22, hits give low values 0.97 | S. cerevisiae deletion strains, locus YLR320W, strain mms22, hits give low values 0.978 | S. cerevisiae deletion strains, locus YLR330W, strain CHS5, hits give low values 0.992 | S. cerevisiae deletion strains, locus YLR342W, strain FKS1 (second series), hits give low values 1.04 | S. cerevisiae deletion strains, locus YLR342W, strain FKS1, hits give low values 0.999 | S. cerevisiae deletion strains, locus YLR357W, strain rsc2, hits give low values 1.01 | S. cerevisiae deletion strains, locus YLR370C, strain arc18, hits give low values 1 | S. cerevisiae deletion strains, locus YLR371W, strain rom2, hits give low values 0.99 | S. cerevisiae deletion strains, locus YLR384C, strain iki3, hits give low values 0.987 | S. cerevisiae deletion strains, locus YLR418C, strain cdc73, hits give low values 1.02 | S. cerevisiae deletion strains, locus YML016C, strain PPZ1, hits give low values 1 | S. cerevisiae deletion strains, locus YML032C, strain rad52, hits give low values 0.998 | S. cerevisiae deletion strains, locus YML120C, strain ndi1, hits give low values 0.994 | S. cerevisiae deletion strains, locus YML124C, strain tub3, hits give low values 1 | S. cerevisiae deletion strains, locus YMR058W, strain fet3, hits give low values 0.995 | S. cerevisiae deletion strains, locus YMR078C, strain ctf18, hits give low values 0.984 | S. cerevisiae deletion strains, locus YMR125W, strain sto1, hits give low values 1.02 | S. cerevisiae deletion strains, locus YMR129W, hits give low values 1 | S. cerevisiae deletion strains, locus YMR205C, strain PFK2, hits give low values 1.01 | S. cerevisiae deletion strains, locus YMR223W, strain ubp8, hits give low values 1.02 | S. cerevisiae deletion strains, locus YMR231W, strain pep5, hits give low values 0.991 | S. cerevisiae deletion strains, locus YMR263W, strain SAP30, hits give low values 0.987 | S. cerevisiae deletion strains, locus YMR307W, strain GAS1, hits give low values 1.08 | S. cerevisiae deletion strains, locus YNL067W, strain RPL9B, hits give low values 0.987 | S. cerevisiae deletion strains, locus YNL071W, strain lat1, hits give low values 1 | S. cerevisiae deletion strains, locus YNL128W, strain TEP1, hits give low values 0.988 | S. cerevisiae deletion strains, locus YNL153C, strain GIM3, hits give low values 0.999 | S. cerevisiae deletion strains, locus YNL183C, strain NPR1, hits give low values 0.963 | S. cerevisiae deletion strains, locus YNL209W, strain ssb2, hits give low values 1 | S. cerevisiae deletion strains, locus YNL233W, strain BNI4, hits give low values 1.01 | S. cerevisiae deletion strains, locus YNL248C, strain rpa49, hits give low values 0.996 | S. cerevisiae deletion strains, locus YNL250W, strain rad50, hits give low values 0.99 | S. cerevisiae deletion strains, locus YNL271C, strain bni1, hits give low values 0.989 | S. cerevisiae deletion strains, locus YNL298W, strain CLA4, hits give low values 0.995 | S. cerevisiae deletion strains, locus YNL307C, strain MCK1, hits give low values 0.997 | S. cerevisiae deletion strains, locus YNL322C, strain KRE1 (second series), hits give low values 0.989 | S. cerevisiae deletion strains, locus YNL322C, strain KRE1, hits give low values 0.994 | S. cerevisiae deletion strains, locus YNR049C, strain mso1, hits give low values 0.996 | S. cerevisiae deletion strains, locus YNR052C, strain pop2, hits give low values 0.978 | S. cerevisiae deletion strains, locus YOL006C, strain TOP1, hits give low values 0.981 | S. cerevisiae deletion strains, locus YOL012C, strain htz1 0.964 | S. cerevisiae deletion strains, locus YOL147C, strain pex11, hits give low values 0.995 | S. cerevisiae deletion strains, locus YOR001W, strain rrp6, hits give low values 1.01 | S. cerevisiae deletion strains, locus YOR061W, strain CKA2, hits give low values 1 | S. cerevisiae deletion strains, locus YOR069W, strain VPS5, hits give low values 0.998 | S. cerevisiae deletion strains, locus YOR070C, strain gyp1, hits give low values 0.998 | S. cerevisiae deletion strains, locus YOR080W, strain dia2, hits give low values 0.995 | S. cerevisiae deletion strains, locus YOR083W, strain WHI5, hits give low values 0.983 | S. cerevisiae deletion strains, locus YOR106W, strain vam3, hits give low values 0.979 | S. cerevisiae deletion strains, locus YOR136W, strain idh2, hits give low values 0.999 | S. cerevisiae deletion strains, locus YOR144C, strain elg1, hits give low values 0.984 | S. cerevisiae deletion strains, locus YOR184W, strain ser1, hits give low values 0.995 | S. cerevisiae deletion strains, locus YOR231W, strain MKK1, hits give low values 1.03 | S. cerevisiae deletion strains, locus YOR265W, strain rbl2, hits give low values 0.994 | S. cerevisiae deletion strains, locus YOR270C, strain vph1, hits give low values 1.02 | S. cerevisiae deletion strains, locus YOR290C, strain snf2, hits give low values 1.01 | S. cerevisiae deletion strains, locus YOR316C, strain cot1, hits give low values 0.986 | S. cerevisiae deletion strains, locus YPL051W, strain arl3, hits give low values 0.997 | S. cerevisiae deletion strains, locus YPL055C, strain LGE1, hits give low values 0.984 | S. cerevisiae deletion strains, locus YPL078C, strain atp4, hits give low values 1 | S. cerevisiae deletion strains, locus YPL106C, strain sse1, hits give low values 0.993 | S. cerevisiae deletion strains, locus YPL240C, strain hsp82, hits give low values 0.98 | S. cerevisiae deletion strains, locus YPL241C, strain CIN2, hits give low values 1 | S. cerevisiae deletion strains, locus YPL256C, strain CLN2, hits give low values 1.01 | S. cerevisiae deletion strains, locus YPR119W, strain clb2, hits give low values 0.999 | S. cerevisiae deletion strains, locus YPR141C, strain kar3, hits give low values 0.986 | S. cerevisiae deletion strains, locus YPR163C, strain tif3, hits give low values 1 | S. cerevisiae deletion strains, locus YPR167C, strain met16, hits give low values 0.985 | S. cerevisiae deletion strains, strain wtn01, hits give low values 0.989 | S. cerevisiae strains, strain wild type, hits give low values 1
